# Measured values: PubChem BioAssay
# Values joined by “and” are separate entries in the source; they are usually repeats but may differ in a detail not shown here. Identical values can stand only once. Active and inactive are the calls of the source.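 How the source made its calls, unless noted: active means normalized viability below 100% at a tested concentration; inactive means the rest.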
# What was measured:
# [1] = Wnt pathway potentiators raising nuclear beta-catenin – imaging, WNT3A-conditioned medium, mouse C2C12, NPC library, primary screen (AID 1117326; in the data active means nuclear beta-catenin stimulation mostly above about 4.2%, no sharp cut-off; inactive means mostly below about 10%); settings: stronger effect = higher value
# [2] = growth inhibition of GSK3B-pretreated HCT116 cells – cell-based, CellTiter-Glo, 0.2 to 20 µM (AID 1117336;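 active means compounds lowering colon cancer cell viability after pretreatment blocking the GSK3B kinase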); settings: HCT116 viability after GSK3B inhibitor, at 20 µM, stronger effect = higher value
# [3] = inhibition of endothelial tube formation, primary screen, imaging, VEGF stimulated, CD31 staining, tube area, NPC library (AID 1117340;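 active means compound that reduces growth-factor-driven endothelial tube area in a mixed cell culture, no cutoff stated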); settings: VEGF-stimulated ADSC/ECFC co-culture, at 10 µM, stronger effect = higher value
# [4] = HCT116 colon cancer cell growth inhibition, primary screen, CellTiter-Glo luminescence, NPC library (AID 1117342;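 active means compounds that lower survival of HCT116 colon cancer cells in the luminescence readout, no numeric limit stated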); settings: at 20 µM (top of the series)
# [5] = reduced SW480 viability measured with CellTiter-Glo, NPC library, primary (AID 1117343;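 active means compounds that lower viability of the colon cancer cells in the luminescence readout, with no numeric limit stated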); settings: CellTiter-Glo luminescence; at 20 µM (top of the series) unless noted
# [6] = NPC library primary testing for decreased DLD-1 cell viability via CellTiter-Glo (AID 1117346;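 active means compounds that lower survival of DLD-1 colon cancer cells in the luminescence readout, no cutoff given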); settings: DLD-1 viability, CellTiter-Glo luminescence; at 20 µM (top of the series)
# [7] = P. berghei load reduction in hepatocytes – cell-based, HepG2, luciferase luminescence, HepG2 viability, primary screen (AID 624349; in the data active means parasite load remaining mostly below about 12%, no sharp cut-off; inactive means mostly above about 10%;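 further: 100% = mean of DMSO negative control wells on the same plate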); settings: P. berghei liver stage in HepG2, luciferase luminescence, concentration not given here; parasite load remaining: stronger effect = lower value; viability: measured here: HepG2 viability without parasites
# [8] = biological target: 6-phosphogluconate dehydrogenase, decarboxylating (Homo sapiens) (UniProt P52209); assay: inhibition of human phosphogluconate dehydrogenase – biochemical, recombinant enzyme, NADPH absorbance, primary screen (AID 1159550;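 active means at least 20% inhibition of 6-phosphogluconate dehydrogenase activity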); settings: recombinant 6PGD, NADPH absorbance 341 nm; at 10 µM; stronger effect = higher value
# Sequence of 6-phosphogluconate dehydrogenase, decarboxylating (Homo sapiens) (P52209 whole entry, looked up): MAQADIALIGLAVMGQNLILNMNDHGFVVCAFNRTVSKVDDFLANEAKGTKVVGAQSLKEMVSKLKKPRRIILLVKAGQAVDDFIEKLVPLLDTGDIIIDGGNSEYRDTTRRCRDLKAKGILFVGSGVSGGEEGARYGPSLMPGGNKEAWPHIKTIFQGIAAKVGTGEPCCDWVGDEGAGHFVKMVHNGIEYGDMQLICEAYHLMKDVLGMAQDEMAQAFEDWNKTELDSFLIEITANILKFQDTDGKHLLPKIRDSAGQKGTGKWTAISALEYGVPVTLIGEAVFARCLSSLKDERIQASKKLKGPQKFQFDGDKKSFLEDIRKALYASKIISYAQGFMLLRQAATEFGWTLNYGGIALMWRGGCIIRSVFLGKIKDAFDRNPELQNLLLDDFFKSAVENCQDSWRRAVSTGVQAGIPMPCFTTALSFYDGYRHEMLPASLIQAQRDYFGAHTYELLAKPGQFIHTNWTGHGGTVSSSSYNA
# [9] = EMT-state selective cytotoxicity in co-culture – imaging, PC-3E GFP, TEM4-18 mCherry, primary screen (AID 1345086;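 active means compounds killing one labelled cell type while sparing the other, by normalised counts and ratio limits, not self-fluorescent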;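 on all read-outs here: cells exposed to compound for 72 h before imaging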;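 on red/green cell ratio (normalised): normalised mesenchymal count divided by normalised epithelial count so high means epithelial killing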); settings: PC-3E GFP / TEM4-18 mCherry co-culture, imaging cell counts, at 1 µM; for red/green cell ratio (normalised): actives lie on both sides, counts scaled to control wells, 1 = unselective
# [10] = viability loss with induced miR-34 in A549 – imaging, A549 dox-inducible miR-34, nuclei and caspase counts, primary screen (AID 1347080;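 active means compounds whose cell count with miR-34 switched on is under 0.7 times the count with it off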); settings: A549 miR-34 inducible, Hoechst nuclei count, 48 h
# [11] = biological target: NAD(+) hydrolase SARM1 (Homo sapiens) (UniProt Q6SZW1); assay: blocking NAD cleavage by SARM1 SAM-TIR – cell lysate, NAD-Glo luminescence (AID 1508614;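 active means compound whose remaining NAD level is above about 45 nM, limit read from the data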); settings: SAM-TIR HEK293T lysate NADase, at 1 µM, stronger effect = higher value
# Sequence of NAD(+) hydrolase SARM1 (Homo sapiens) (Q6SZW1 whole entry, looked up, the tested form may be a part): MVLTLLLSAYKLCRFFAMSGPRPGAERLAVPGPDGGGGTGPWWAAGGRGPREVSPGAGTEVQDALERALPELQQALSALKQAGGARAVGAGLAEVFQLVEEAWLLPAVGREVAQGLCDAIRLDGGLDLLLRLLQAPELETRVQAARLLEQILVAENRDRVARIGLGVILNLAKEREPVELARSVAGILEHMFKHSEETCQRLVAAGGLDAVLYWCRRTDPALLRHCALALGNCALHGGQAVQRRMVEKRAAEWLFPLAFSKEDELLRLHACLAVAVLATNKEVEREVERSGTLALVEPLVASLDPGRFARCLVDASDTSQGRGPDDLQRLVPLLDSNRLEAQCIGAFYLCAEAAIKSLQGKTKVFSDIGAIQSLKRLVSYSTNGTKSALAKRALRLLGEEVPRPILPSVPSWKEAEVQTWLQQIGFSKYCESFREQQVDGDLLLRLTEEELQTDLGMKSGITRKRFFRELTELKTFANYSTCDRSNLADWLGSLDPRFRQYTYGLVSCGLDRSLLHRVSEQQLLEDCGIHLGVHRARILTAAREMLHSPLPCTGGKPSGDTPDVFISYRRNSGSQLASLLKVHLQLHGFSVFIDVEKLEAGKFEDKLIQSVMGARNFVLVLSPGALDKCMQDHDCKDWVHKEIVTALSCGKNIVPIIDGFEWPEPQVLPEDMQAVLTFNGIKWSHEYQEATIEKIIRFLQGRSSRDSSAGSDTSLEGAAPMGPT
# [12] = biological target: Mitogen-activated protein kinase 7 (Homo sapiens) (UniProt Q13164); assay: Gal4-ERK5 driven luciferase induction – cell-based, HTS, primary screen (AID 1508626;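 active means luciferase signal above three times the same-plate solvent-only control wells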;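 further: luciferase driven by Gal4-ERK5 fusion binding five Gal4 sites before minimal TATA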); settings: HeLa Gal4-ERK5 transactivation, 18 h, at 5 µM, stronger effect = higher value
# Sequence of Mitogen-activated protein kinase 7 (Homo sapiens) (Q13164 whole entry, looked up, the tested form may be a part): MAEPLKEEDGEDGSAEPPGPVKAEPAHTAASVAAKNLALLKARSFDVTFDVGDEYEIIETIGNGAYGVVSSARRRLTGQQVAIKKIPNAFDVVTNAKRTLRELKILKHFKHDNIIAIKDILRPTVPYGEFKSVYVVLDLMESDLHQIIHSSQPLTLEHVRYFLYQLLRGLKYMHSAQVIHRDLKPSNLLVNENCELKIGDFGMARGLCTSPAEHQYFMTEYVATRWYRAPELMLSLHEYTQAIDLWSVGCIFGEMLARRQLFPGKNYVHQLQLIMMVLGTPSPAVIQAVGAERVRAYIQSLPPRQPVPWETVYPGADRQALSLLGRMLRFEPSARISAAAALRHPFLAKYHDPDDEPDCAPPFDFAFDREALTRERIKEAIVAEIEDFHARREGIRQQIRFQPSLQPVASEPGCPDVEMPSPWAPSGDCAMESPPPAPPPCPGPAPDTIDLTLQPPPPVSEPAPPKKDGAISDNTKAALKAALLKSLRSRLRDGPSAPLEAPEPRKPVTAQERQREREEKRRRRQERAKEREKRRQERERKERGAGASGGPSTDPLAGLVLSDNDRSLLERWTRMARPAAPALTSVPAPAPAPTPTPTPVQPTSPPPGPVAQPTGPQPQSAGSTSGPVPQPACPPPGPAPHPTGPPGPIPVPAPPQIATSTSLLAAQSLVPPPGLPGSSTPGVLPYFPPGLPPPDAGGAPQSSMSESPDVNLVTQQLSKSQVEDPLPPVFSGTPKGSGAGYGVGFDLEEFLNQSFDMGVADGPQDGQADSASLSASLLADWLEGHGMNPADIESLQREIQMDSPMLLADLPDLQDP
# [13] = galactose survival enhancers in mitochondrial complex I cybrids – cell-based, galactose medium, ATP luminescence, primary screen (AID 1645843;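 active means z-score of at least 1.8 in each of two replicates, scored against plate mean and spread of sample wells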;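 further: positive z means more ATP and so rescue of galactose-driven cybrid death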); settings: complex I mutant cybrid cells, 72 h, stronger effect = higher value
# [14] = stimulators of insulin release from INS-1E, primary screen, cell-based, 5 mM glucose, NPC library (AID 1117329;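 active means compound raises insulin release from rat beta cells at 5 mM glucose, no numeric limit stated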); settings: rat INS-1E insulin secretion, at 10 µM, stronger effect = higher value
# [15] = GLP1 release stimulators, primary, NCI-H716, NPC library (AID 1117341;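 active means compound raises GLP1 secretion from the human gut endocrine cells, with no numeric limit stated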); settings: NCI-H716 cells, at 10 µM, stronger effect = higher value
# [16] = modulation of C. elegans fzo-1 (AID 1259413; call rule not given here;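 further: fzo-1 mutant C. elegans worms in liquid wells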); settings: C. elegans fzo-1 modulator screen, mean read-out; stronger effect = higher value
# [17] = drug combination growth inhibition, ovarian cancer – cell-based, oncology-focused library, rucaparib conditional, profiling panel (AID 1508598); settings: patient-derived ovarian cancer cells, CellTiter-Glo viability, 144 h, stronger effect = lower value
# [18] = growth inhibition, single agents and combos, ICB984, cell-based, cisplatin or BGB combos, synergistic combos for chromothripsis tumors (AID 1671451; call rule not given here;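 further: cells exposed for 96 hours before readout; 0% = vehicle DMSO and 100% = killing by high DMSO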); settings: ICB984 medulloblastoma cells, drug combinations, stronger effect = higher value
# [19] = measured here: epithelial PC-3E GFP cell survival
# [20] = measured here: mesenchymal TEM4-18 mCherry cell survival
compound,measurement,setting,value
CCOC(=O)c1ccccc1O,nuclear beta-catenin stimulation,[1]; at 10 µM,1.4% (inactive)
same,nuclear beta-catenin stimulation,"[1]; stimulation, at 2 µM",8.4%
same,viability decrease,[2],4.2% (inactive)
same,tube area decrease,[3],-12.2% (inactive)
same,inhibition of viability,[4],3.3% (inactive)
same,viability decrease (inhibition),[5],-4.5% (inactive)
same,viability decrease (inhibition),[6],-2.7% (inactive)
Oc1ccc(O)cc1,parasite load remaining,[7],24.8% (inactive) and -0.995% (inactive)
same,viability,[7],92.7% and 79.1%
same,nuclear beta-catenin stimulation,[1]; at 10 µM,10.9% (inactive)
same,nuclear beta-catenin stimulation,"[1]; stimulation, at 2 µM",14.4%
same,viability decrease,[2],45.2% (inactive)
same,inhibition of viability,[4],-47.7% (inactive)
same,viability decrease (inhibition),[5],20.4% (inactive)
same,viability decrease (inhibition),[6],-15% (inactive)
same,inhibition,[8],10.8% (inactive)
same,red/green cell ratio (normalised),[9],1.14 (inactive)
same,normalised cell number,[9]; [19],1.14
same,normalised cell number,[9]; [20],1.29
same,fold change,"[10]; stronger effect = lower value, cell number ratio, induced over uninduced",0.97 (inactive) and 0.922 (inactive)
same,fold change,[10]; measured here: relative caspase fold change +Dox/-Dox,0.837 and 1.69
same,cell count,"[10]; measured here: total cells with miR-34 induction, stronger effect = lower value",7800 and 7820
same,cell count,[10]; measured here: total cells without miR-34 induction,8040 and 8490
same,remaining NAD,[11],10 nM (inactive)
same,luciferase signal,[12],40 AU (inactive)
same,z-score,[13],-1.04 (inactive)
CC(C)(C)NC(=O)[C@@H]1C[C@@H]2CCCC[C@H]2CN1C[C@@H](O)[C@H](Cc1ccccc1)NC(=O)[C@H](CC(N)=O)NC(=O)c1ccc2ccccc2n1,insulin secretion stimulation,[14],1.9% (inactive)
same,viability decrease,[2],45.8% (inactive)
same,tube area decrease,[3],29.6% (inactive)
same,GLP1 secretion stimulation,[15],-3.7% (inactive)
same,inhibition of viability,[4],74% (active)
same,viability decrease (inhibition),[5],92.3% (active)
same,viability decrease (inhibition),[6],88.3% (active)
CCCC(CCC)C(=O)O,nuclear beta-catenin stimulation,[1]; at 10 µM,-1.5% (inactive)
same,nuclear beta-catenin stimulation,"[1]; stimulation, at 2 µM",8.9%
same,viability decrease,[2],4.6% (inactive)
same,inhibition of viability,[4],20.8% (inactive)
same,viability decrease (inhibition),[5],-4.3% (inactive)
same,viability decrease (inhibition),[6],13.5% (inactive)
same,inhibition,[8],13.2% (inactive)
same,mean signal,[16],274 (inactive)
same,red/green cell ratio (normalised),[9],1.21 (inactive)
same,normalised cell number,[9]; [19],0.95
same,normalised cell number,[9]; [20],1.15
same,viability,"[17]; at 0.000305 µM, OCI-C5x cells, with rucaparib 10 µM, 100% = cells with rucaparib alone",125% (inactive)
same,viability,"[17]; at 0.000305 µM, OCI-C5x cells, without rucaparib",105% (inactive)
same,viability,"[17]; at 0.000305 µM, OCI-P5x cells, with rucaparib 20 µM, 100% = cells with rucaparib alone",129% (inactive)
same,viability,"[17]; at 0.000305 µM, OCI-P5x cells, without rucaparib",126% (inactive)
same,viability,"[17]; at 0.00122 µM, OCI-C5x cells, with rucaparib 10 µM, 100% = cells with rucaparib alone",125% (inactive)
same,viability,"[17]; at 0.00122 µM, OCI-C5x cells, without rucaparib",128% (inactive)
same,viability,"[17]; at 0.00122 µM, OCI-P5x cells, with rucaparib 20 µM, 100% = cells with rucaparib alone",124% (inactive)
same,viability,"[17]; at 0.00122 µM, OCI-P5x cells, without rucaparib",121% (inactive)
same,viability,"[17]; at 0.00488 µM, OCI-C5x cells, with rucaparib 10 µM, 100% = cells with rucaparib alone",113% (inactive)
same,viability,"[17]; at 0.00488 µM, OCI-C5x cells, without rucaparib",115% (inactive)
same,viability,"[17]; at 0.00488 µM, OCI-P5x cells, with rucaparib 20 µM, 100% = cells with rucaparib alone",122% (inactive)
same,viability,"[17]; at 0.00488 µM, OCI-P5x cells, without rucaparib",127% (inactive)
same,viability,"[17]; at 0.0195 µM, OCI-C5x cells, with rucaparib 10 µM, 100% = cells with rucaparib alone",119% (inactive)
same,viability,"[17]; at 0.0195 µM, OCI-C5x cells, without rucaparib",117% (inactive)
same,viability,"[17]; at 0.0195 µM, OCI-P5x cells, with rucaparib 20 µM, 100% = cells with rucaparib alone",123% (inactive)
same,viability,"[17]; at 0.0195 µM, OCI-P5x cells, without rucaparib",123% (inactive)
same,viability,"[17]; at 0.0781 µM, OCI-C5x cells, with rucaparib 10 µM, 100% = cells with rucaparib alone",111% (inactive)
same,viability,"[17]; at 0.0781 µM, OCI-C5x cells, without rucaparib",118% (inactive)
same,viability,"[17]; at 0.0781 µM, OCI-P5x cells, with rucaparib 20 µM, 100% = cells with rucaparib alone",121% (inactive)
same,viability,"[17]; at 0.0781 µM, OCI-P5x cells, without rucaparib",124% (inactive)
same,viability,"[17]; at 0.313 µM, OCI-C5x cells, with rucaparib 10 µM, 100% = cells with rucaparib alone",116% (inactive)
same,viability,"[17]; at 0.313 µM, OCI-C5x cells, without rucaparib",115% (inactive)
same,viability,"[17]; at 0.313 µM, OCI-P5x cells, with rucaparib 20 µM, 100% = cells with rucaparib alone",118% (inactive)
same,viability,"[17]; at 0.313 µM, OCI-P5x cells, without rucaparib",122% (inactive)
same,viability,"[17]; at 1.25 µM, OCI-C5x cells, with rucaparib 10 µM, 100% = cells with rucaparib alone",119% (inactive)
same,viability,"[17]; at 1.25 µM, OCI-C5x cells, without rucaparib",112% (inactive)
same,viability,"[17]; at 1.25 µM, OCI-P5x cells, with rucaparib 20 µM, 100% = cells with rucaparib alone",112% (inactive)
same,viability,"[17]; at 1.25 µM, OCI-P5x cells, without rucaparib",128% (inactive)
same,viability,"[17]; at 5 µM, OCI-C5x cells, with rucaparib 10 µM, 100% = cells with rucaparib alone",115% (inactive)
same,viability,"[17]; at 5 µM, OCI-C5x cells, without rucaparib",116% (inactive)
same,viability,"[17]; at 5 µM, OCI-P5x cells, with rucaparib 20 µM, 100% = cells with rucaparib alone",122% (inactive)
same,viability,"[17]; at 5 µM, OCI-P5x cells, without rucaparib",112% (inactive)
same,remaining NAD,[11],10 nM (inactive)
same,luciferase signal,[12],132 AU (inactive)
same,z-score,[13],0.57 (inactive) and 0.76 (inactive) and 0.71 (inactive)
same,inhibition,"[18]; BGB IC20 combo, at 0.005 µM",-9.77% and 11.3%
same,inhibition,"[18]; BGB IC40 combo, at 0.005 µM",-20.4% and -26.6%
same,inhibition,"[18]; BGB IC40 combo, at 0.05 µM",-15.7% and -0.427%
same,inhibition,[18]; at 0.5 µM,-27.6% (inactive) and -12.8% (inactive)
same,inhibition,"[18]; cisplatin combo, at 0.05 µM",-18.9% and -4.04%
same,inhibition,"[18]; cisplatin combo, at 0.5 µM",-35.6% and -3.79%
same,inhibition,"[18]; cisplatin combo, at 5 µM",-25.9% and 4.77%
same,inhibition,"[18]; measured here: 5 uM single agent, at 5 µM",-29.5% and -2.64%
